These results are taken from ChEMBL document CHEMBL4513216, “Probing the Open Global Health Chemical Diversity Library for Multistage-Active Starting Points for Next-Generation Antimalarials” (ACS Infect Dis, 2020).

Out of some 65,000 compounds screened, about 2,100 (3.2%) showed an effect of 50% or more. The median lay at about -52%. This excerpt belongs to a sample that is enriched for strong results.

This test concerns Plasmodium falciparum. Kind of test: Screen against P. falciparum Asexual Blood Stage (ABS), at 5uM. The test is classed as functional, Dd2. The settings on record: tested at 5 uM.
Turning to `Cc1ccc2[nH]c(C3CCN(C)CC3)nc2c1`, the INHIBITION is -40.2%.
The same measure for `c1ccc(CN2CCCC3(CCN(Cc4cccs4)C3)C2)nc1` (stereo unspecified): 73.8%.
To `O=S(=O)(c1cccc(Cl)c1)N1C[C@@H]2CCN[C@@H]2C1` belongs 88.1%; to `Cc1ccc(CC(=O)N2CCN(CC(O)C(C)(C)C)CC2)cn1` (stereo unspecified), -202%.
Turning to `CC[C@@H]1N(Cc2ccncc2)CCC[C@]12CCC(=O)N2CCOC`, the INHIBITION was -38%.
Take `Cc1cccc(-c2ncc(CNC(C)Cc3ncccc3C)cn2)c1` (stereo unspecified): the INHIBITION turned out to be -7.12%.
Take `CC(C)N1CCCCC1c1cncc(Cl)n1` (stereo unspecified): the INHIBITION was -50.5%.
Take `Cc1n[nH]c2c1C(c1cnn(C)c1)SCC(=O)N2` (stereo unspecified): the INHIBITION is -51.7%.
For the compound `CC(C)N1CCOCC2(CN(Cc3ccccn3)CCO2)C1` (stereo unspecified), the INHIBITION was -62.4%.
The same measure for `Cc1oncc1C(=O)N1CC[C@H]2[C@H]1CCN2Cc1ccccn1`: -23.4%; for `CCC(=O)NCC(=O)NCC1(c2c(F)cccc2F)CCCC1`: 73.7%.
To `Cc1cnn(CCNCC(O)COc2c(Cl)cccc2Cl)c1` (stereo unspecified) belongs 81.9%; to `Fc1ccc(CN2CCCC(c3cc4ncccc4[nH]3)C2)cc1` (stereo unspecified), 82.3%.
With `Cn1ncc2c(N3CCCC4(CCNC4)C3)nc(C(C)(C)C)nc21` (stereo unspecified), the INHIBITION was 38.2%.
To `CC[C@H]1CN2CC[C@H]1C[C@@H]2CNCc1ccc2c(c1)OCO2` belongs 60.9%.
With `Cc1nc(CC(=O)N2CCCC[C@H](N(C)C)C2)cs1`, the INHIBITION is on record as -56.95%.
To `c1ccn2cc(CN3CCCC(c4ccn[nH]4)C3)nc2c1` (stereo unspecified) belongs 89.1%; to `CC(NCC1CCN(CCO)CC1)c1cccc(Cl)c1` (stereo unspecified), 84.8%.
To `Cc1nc(CN)cc(N2CCC(O)(c3ccc(Cl)cc3)CC2)n1` belongs 72.2%.
`NC(=O)c1cnn2c1NCC(CNCC1(c3ccccc3)CCC1)C2` (stereo unspecified): the INHIBITION is reported as 22.7%.
The same measure for `COc1ccc(CN2C[C@H]3CN(c4cncnc4)C(=O)[C@H]3C2)cc1`: -49.1%; for `Cc1cc(N2CCCC2c2cccnc2)nc(C)n1` (stereo unspecified): -10.2%; for `CN(Cc1cc2cc(F)ccc2[nH]1)c1cc(C2CCCNC2)ncn1` (stereo unspecified): 84.2%.
Take `CN1CC[C@H]2OCC[C@@]2(C(=O)NCCc2ccccn2)C1`: the INHIBITION is 12.7%.
The same measure for `CN(CCc1ccccc1)Cc1c(C2CC2)[nH]c2ncccc12`: -22.1%; for `COCC(=O)NC[C@H]1C[C@@H]2CCN1C[C@@H]2CN1CCc2ccccc2C1`: -27.5%.
The same measure for `CC(C)c1ncc2c(n1)CN(CCCc1nc3ccccc3o1)CC2`: 70.3%; for `NCC1(c2cccc(C(F)(F)F)c2)CC1`: -97.7%.
Consider `Cc1noc(C)c1CN1CCO[C@H]2CN(C3CCOCC3)C[C@H]21`, for which the INHIBITION turned out to be 3.95%.
To `CC(C)N(CCNC(=O)c1[nH]nc2ccc(I)cc12)C(C)C` belongs 86.9%; to `NCC1(c2cccc(C(F)(F)F)c2)CCCC1`, 32.6%.
Turning to `c1cc(COC[C@]23COC[C@H]2CN(CC2CCC2)C3)ccn1`, the INHIBITION was -81.5%.
Consider `Cc1cc(C(=O)N2CC[C@@H](N(C)C)[C@@H]2Cc2ccccc2)no1`, for which the INHIBITION is 74.4%.
`CN(CCO)C[C@@H]1CN(C2CCN(c3ccccc3Cl)CC2)C[C@@H]1CO`: the INHIBITION was 79.5%.
The same measure for `CCn1cc(NC(=O)N2CCN(C(=O)Oc3ccccc3)CC2)cn1`: -56.8%.
To `Clc1cc(CN2CCCN3CCCC3C2)c2ncccc2c1` (stereo unspecified) belongs 89.5%; to `O=C(c1csc(-c2ncccn2)n1)N1CCN2CCCCC2C1` (stereo unspecified), -32.7%.
To `Cc1cccc(C2(NCCCS(C)(=O)=O)CCCC2)c1` belongs 88.9%.
For the compound `CN1CCN(Cc2cccnc2)Cc2cccnc21`, the INHIBITION is recorded as -65.7%.
The same measure for `Cn1cnc(S(=O)(=O)N2CC3(CCN(Cc4ccncc4)C3)C2)c1`: -29.2%; for `Clc1cccc(C(NCc2ncc[nH]2)c2ccccn2)c1` (stereo unspecified): 86.9%; for `O=C(c1cccnc1)N1CCO[C@@H]2CNC[C@@H]21`: -20.6%.
To `CCC(CO)N(Cc1cccc(O)c1)Cc1ccccc1C` (stereo unspecified) belongs 75.2%.
For the compound `Cc1ccsc1CN1C[C@@H]2CN(Cc3cccnc3)CCO[C@@H]2C1`, the INHIBITION was -28.4%.
In the case of `Cc1cnc(N2CCOC3(CCCN(C)C3)C2)nc1` (stereo unspecified), the INHIBITION was 14.9%.
The same measure for `Cn1ccnc1CN1CC[C@H]2CO[C@H](CNc3ncccn3)[C@H]2C1`: -52.6%; for `CCc1ccc(CN2C[C@H](OC)[C@H]3COC[C@H]32)o1`: -53%.
To `Fc1ccc(Cc2cnc(C3CCCN3)cn2)cc1` (stereo unspecified) belongs 45.6%; to `COc1ccc(CC(=O)N2CCN(Cc3ccco3)C[C@@H]2C)cc1`, -22.3%; to `Cc1[nH]c2ccccc2c1-c1ccnc(NCCN2CCOCC2)n1`, 82.5%.
On to `CCn1ccnc1CN1CCCC(CO)(Cc2cccc(Cl)c2)C1` (stereo unspecified), for which the INHIBITION was 76.8%.
